Assay outcomes: PubChem BioAssay, National Center for Advancing Translational Sciences (NCATS)
Sampled rows, rich in hits. Any-hit rate of the full collection: about 11%.
NS1 inh: influenza NS1 inhibition; AID 2326; Potency, µM (highest dose often 46.1 µM), for inactives: at the highest dose activity, positive = more growth; 0.4% of 270,000 active; calls by dose curve; further: actives are rising curves; nearly all actives have a fitted effect of over 50% in size
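In this qHTS, NS1 from influenza A is expressed in budding yeast, where it slows growth. Cells are switched from glucose to 2% galactose medium (pH 6.0, -URA), treated with compound, and growth recovery is read at OD600.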
AMA1-RON2 inh: AMA1-RON2 (P. falciparum) interaction inhibition. AID 720542. AlphaScreen AMA1-biotinylated RON2 peptide binding. Potency, µM (series often up to 58.2 µM), for the others: at the top dose activity change, negative = inhibition, most hits filed as inhibitors. 0.2% of 360,000 active;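 further: 0% = vehicle wells and -100% = peptide control; nearly all actives have a fitted effect of over 45% in size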
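AMA1 (3D7) with his tag at 25 nM final met compounds first, then biotinylated RON2 peptide at 25 nM; detection used donor plus acceptor beads, 10 µg/mL apiece, read by AlphaScreen after 30 min at room temperature.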
Sm TGR block: inhibitors of Schistosoma mansoni thioredoxin glutathione reductase. 3% of 360,000 active. Q962Y6. purified TGR, DTNB reduction, TNB absorbance 405 nm. AID 485364. Potency, µM (highest dose often 114 µM), without a hit: top-dose activity change, negative = inhibition, usual class: inhibitors; further: on the % scale 0 is the no-effect control and ±100 the full control effect; nearly all actives have a fitted effect of over 60% in size
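First, TGR (20 nM dispensed) and NADPH were mixed with compound. Second, a 15 min room-temperature incubation followed. Third, further NADPH and then DTNB were added to start the reaction. Finally, TNB absorbance was monitored kinetically.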
Pf growth 96h: P. falciparum growth inhibition at 96 hour, primary screen for plastid delayed-death inhibitors; P. falciparum luciferase reporter growth, 96 h; Potency, µM (top dose mostly 28.7 µM), inactives show at the top dose activity change, negative = inhibition, most hits filed as inhibitors; 6.9% of 320,000 active; AID 504834; further: on the % scale 0 is the no-effect control and ±100 the full control effect
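Readout is luminescence from an integrated firefly luciferase in P. falciparum. Red cells, 2% hematocrit and 0.05% parasitemia final, were cultured with compound through two parasite generations (96 hours) at 37 C, 5% CO2.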
Pf growth 48h: inhibits P. falciparum growth in the first generation, 48 h; P. falciparum luciferase growth in erythrocytes, 48 h; 5.9% of 310,000 active; Potency, µM (highest dose often 28.7 µM), without a hit: at the top dose activity change, negative = inhibition, actives largely listed as inhibitors; further: on the % scale 0 is the no-effect control and ±100 the full control effect
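Compounds are pin-transferred into medium, infected erythrocytes (2% hematocrit, 0.1% parasitemia final) are added, and plates sit one parasite generation at 37 C in 5% CO2. Detection reagent is then added and luminescence measured.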
Active calls of the source: *; i = inactive; ? = inconclusive; / = no result given; [ ] = dose if it differs, or a comment. Unless noted, the call rests on the fitted dose curve; in most records, active means well fitted curve in the direction sought with a large enough effect; inconclusive means small, poorly fitted or top-dose-only effect, or another doubt; inactive means no such curve, though single readings can be large; an effect the other way counts as inactive or inconclusive. Potency means the concentration at half of the fitted maximal effect.

SMILES	NS1 inh	AMA1-RON2 inh	Sm TGR block	Pf growth 96h	Pf growth 48h
Cc1ccccc1OCCn1cc(/C=C(\C#N)C(=O)NCc2ccco2)c2ccccc21	3.7%	-1.6%	6.0%	-29.4%	5.7%
CC(C)CNc1ncnc2c1sc1nc(N3CCOCC3)c3c(c12)CC(C)(C)OC3	0.8%	-3.2%	-20.3%	?	?
CCN1CCN(CC(=O)N2CCCC(C(=O)c3ccc(Oc4ccccc4)cc3)C2)CC1 (centres undefined)	-40.3%	-18.5%	-13.7%	?	?
CC1(C)CC(/C=C/c2ccccc2)=Nc2ccccc2N1	-32.4%	0.2%	4.9%	?	?
COCCCNC(=O)C[C@H]1C[C@H](C(=O)N(C(C)C)C(C)C)[C@@]2(C)c3[nH]c4ccc(Cl)cc4c3CCN2C1=O	/	-5.3%	/	/	/
COc1ccc(C(CNC(=O)c2ccc(C)c(S(=O)(=O)N3CCOCC3)c2)N2CCCC2)cc1 (centres undefined)	/	-8.1%	/	/	/
Cc1cccc(C)c1-n1nnnc1C1(C)CCC(=O)N1c1ccc(N2CCOCC2)cc1 (centres undefined)	/	-6.0%	/	/	/
Cc1ccc(C2=NN(C(=O)c3cccs3)C(c3ccccc3O)C2)cc1 (centres undefined)	4.3%	-1.8%	/	23.5%	?
CCOc1ccc(C(=O)NCC(=O)OCc2cc(C(C)=O)ccc2OC)cc1	-20.0%	-6.2%	7.08µM*	38.8%	-3.3%
CCc1ccc(CN2CCN(S(=O)(=O)Cc3ccccc3)CC2)cc1	-0.1%	-23.0%	33.6%	3.29µM*	0.8%
O=C1/C(=C/C=C/c2ccco2)SC(=S)N1c1ccc(O)cc1	6.5%	?	4.47µM*	14.4%	12.5%
COc1ccc2c(c1)C(=O)N1[C@H]3c4cc(Br)ccc4OC[C@@H]3[C@H](c3ccccc3)[C@]1(C)C(=O)N2	/	-3.6%	-12.6%	11.7µM*	?
CCOC(=O)c1c(C)oc2c1c1c(c3ccccc32)OCN(Cc2ccccn2)C1	-21.6%	51.0%	0.355µM*	217.6%	104.3%
COc1ccccc1N1CCN(C(=O)CCC(=O)Nc2nnc(C(C)C)s2)CC1	-5.2%	-11.4%	0.2%	11.7µM*	-5.2%
O=C(COc1ccc(Cl)cc1)NC1=NN(c2ccccc2)C(=O)C1	?	11.9%	9.1%	8.28µM*	7.8%
COc1ccc(-c2nc(CSc3nncn4c3cc3oc(C)cc34)c(C)o2)cc1	/	/	1.5%	/	/
N#CCn1c(CCl)nc2ccccc2c1=O	/	-26.5%	28.2µM*	11.7%	-11.9%
Cc1cccc(C)c1NC(=O)C1CCCN(CCCc2ccccc2)C1 (centres undefined)	7.6%	4.1%	-2.7%	/	-24.5%
CON(C)S(=O)(=O)c1ccc2c(c1)N(Cc1ccc(C)cc1)C(=O)C1CCCN21 (centres undefined)	5.5%	-5.7%	-23.9%	0.828µM*	?
CCCCN(C)CCNC(=O)Cn1c(=O)sc2ccccc21	0.0%	-5.6%	-3.8%	8.28µM*	/
Cc1ccccc1OCC(=O)NCC(c1ccco1)N1CCCCC1 (centres undefined)	10.6%	-11.6%	-22.7%	?	22.2%
CCc1nc(N2CCN(C(=O)c3ccccc3)CC2)c2c3c(sc2n1)CCCC3	-1.9%	-19.8%	0.0%	112.9%	?
O=S(=O)(CC12C3C4C5C1C2C(Br)(C43)C51OCCO1)c1ccccc1 (centres undefined)	/	-7.1%	-1.3%	15.0%	-5.6%
COc1ccc(CCNC(=O)c2cc3sccc3n2Cc2ccc(Cl)cc2)cc1OC	/	/	-2.9%	/	/
Cc1cc(C)nc(SCc2nnc(SCC(=O)Nc3nc(-c4ccccc4)cs3)n2C)n1	17.6%	18.7%	?	-26.7%	?
SMILES	NS1 inh	AMA1-RON2 inh	Sm TGR block	Pf growth 96h	Pf growth 48h
C[C@H](NC(=O)c1nc[nH]c1C(=O)N[C@@H](CCCCNC(=O)OC(C)(C)C)C(=O)OC(C)(C)C)C(=O)OC(C)(C)C	-7.4%	104.4%	3.8%	13.1µM*	9.28µM*
COc1ccc(CCn2c3c(c(=O)[nH]c2=O)C(NC(=O)c2ccc(Cl)cc2)(C(F)(F)F)C(=O)N3)cc1OC (centres undefined)	/	/	9.2%	/	/
COc1ccc(N2CCN(C(C)C(=O)N3CCCC3)CC2)cc1 (centres undefined)	0.1%	-1.7%	0.3%[57.1 µM]	42.8%	7.1%
CN(Cc1c(F)cccc1Cl)C(=O)C1=CC=CN2CCS(=O)(=O)N=C12	/	0.7%	/	/	/
COC(=O)CSC1=NS(=O)(=O)c2ccccc21	-111.2%	-9.2%	2.51µM*	9.6%	-10.6%
COc1cc(OC)c(NC(=O)c2c(C)oc3ncn(C)c(=O)c23)cc1Cl	/	/	1.3%	/	/
Cc1[nH]c2ccccc2c1C(=O)COc1ccccc1	-7.4%	3.3%	6.1%	260.1%	-5.2%
Nc1c(S(=O)(=O)c2ccccc2)c2nc3ccccc3nc2n1Cc1ccco1	?	11.3%	17.8µM*	11.7µM*	?
COc1cc(-c2cc(=O)c3c(O)cc(O)cc3o2)ccc1O	-0.8%	-3.2%	-35.3%	13.1µM*	?
CC(=O)c1ccc(-c2ccc(C(=O)N3CCN(c4ccc(F)cc4)CC3)o2)cc1	/	-22.4%	-17.6%	11.7µM*	-11.2%
O=C(COC(=O)/C=C/c1ccc(Br)o1)Nc1ccccc1F	/	/	79.4µM*	10.9%	6.4%
COc1ccc(C(CC(=O)c2ccc(C)cc2)C(C#N)C#N)cc1OC (centres undefined)	-11.7%	-10.1%	?	22.2%	13.1µM*
COc1ccccc1NC(=O)CCc1nnc2ccc(N3CCCCC3)nn12	-5.6%	13.6%	4.2%	4.15µM*	-26.6%
Cc1[nH]n(-c2ccccc2)c(=O)c1-c1ccc(Cl)cc1	-52.0%	13.7%	-1.2%	2.08µM*	/
COc1cc(C(=O)NC2CC3CCCC(C2)N3CC(=O)Nc2ccccc2)cc(OC)c1OC (centres undefined)	-13.0%	-2.2%	?	-1.6%	?
